From PubChem
Many of the other results were omitted from the sample, so hits are more common in it than they were.
ClpP mod = qHTS Assay for Activators of ClpP. purified B. subtilis ClpP, FRET peptide cleavage, 20 min. Potency, µM (doses to about 57.5 µM), without a hit: at the highest dose activity change, negative = active. ATP-dependent Clp protease proteolytic subunit (Bacillus subtilis (strain 168)), P80244. actives 1.9% (n = 340,000); active = well fitted falling curve with a large enough effect; inconclusive = small, poorly fitted or top-dose-only effect; inactive = no such curve, though single readings can be large or run the other way; note: the source files actives as falling curves though it sought activators and does not explain the sign; nearly all actives have a fitted effect of over 65% in size
Target sequence (P80244 whole entry, looked up): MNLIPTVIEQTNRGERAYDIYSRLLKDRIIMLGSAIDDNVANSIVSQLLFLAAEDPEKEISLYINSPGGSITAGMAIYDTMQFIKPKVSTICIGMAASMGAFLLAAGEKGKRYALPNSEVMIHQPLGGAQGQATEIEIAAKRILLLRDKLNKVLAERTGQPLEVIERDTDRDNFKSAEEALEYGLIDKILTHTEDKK
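Purified B. subtilis ClpP, 10 microg/mL final in Tris/HCl pH8 with KCl, BSA, glycerol and Tween-20, cleaved an Abz/nitrotyrosine-quenched decapeptide. Fluorescence (ex 320, em 430) was read at 0 and 20 min at room temperature. Delta was normalized to 5.8 microM ADEP and DMSO/no-enzyme controls.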
a7 integrin act = integrin-mediated muscular dystrophy alleviation activation; actives 0.064% (n = 350,000); Potency, µM (series often up to 38.3 µM), for inactives: at the top dose activation, most hits filed as activators; alpha7betagal myoblasts, beta-gal FDG fluorescence, 48 h;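 note: 100% = response of the positive control SU9516; nearly all actives have a fitted effect of over 60% in size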
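Alpha7betagal+/- myoblasts (passage 13) were plated 16-24 hr, then exposed to compounds (1:260 dilution of DMSO stock) for 48 hours at 37C. After MPER lysis, β-galactosidase reporter activity was read as FDG fluorescence (ex 480/em 540) after 30 minutes.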
USP2a block = blocks human ubiquitin-specific protease USP2a. O75604. USP2 core, Ub-CHOP2 coupled fluorogenic reporter, 485/531. Potency, µM (titrated, usually from 38.3 µM), for inactives: at the highest dose activity change, negative = inhibition, most hits filed as inhibitors. actives 0.01% (n = 330,000);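 note: plate controls were DMSO wells for no effect and full inhibition by NEM control for full effect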
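Deubiquitinase activity read as fluorescence (485/531 nm) after Ub-CHOP2 cleavage activates the enterokinase reporter on its substrate; USP2 core 10nM, Ub-CHOP2 and substrate 25nM each, 30min compound preincubation then 60min RT; data normalized to NEM, curves fitted.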
Mm-Cpn inhibitor = blocks the Methanococcus maripaludis chaperonin Mm-Cpn. Potency, µM (top dose mostly 76.9 µM), for inactives: at the top dose activity, negative = inhibition, hits mostly inhibitors. AID 504842. actives 0.031% (n = 330,000). purified Mm-Cpn ATPase, ADP Transcreener TR-FRET; note: % is set by controls: 0 for no effect and ±100 for the full control effect; nearly all actives have a fitted effect of over 80% in size
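Inhibition of chaperonin ATP hydrolysis is measured as reduced ADP production, detected by competitive TR-FRET in which signal falls with ADP. Final enzyme 25 nM and ATP 10 uM, reacted 30 min at 37°C.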
Eya2 inh = blocks the phosphatase activity of human Eya2; O00167; Potency, µM (series often up to 76.9 µM), inactives show at the highest dose activity, negative = inhibition, most hits filed as inhibitors; AID 488837; actives 0.006% (n = 330,000); recombinant Eya2, OMFP fluorescence dephosphorylation (OMFP is methylfluorescein phosphate); note: % is set by controls: 0 for no effect and ±100 for the full control effect
Target sequence (O00167 whole entry, looked up): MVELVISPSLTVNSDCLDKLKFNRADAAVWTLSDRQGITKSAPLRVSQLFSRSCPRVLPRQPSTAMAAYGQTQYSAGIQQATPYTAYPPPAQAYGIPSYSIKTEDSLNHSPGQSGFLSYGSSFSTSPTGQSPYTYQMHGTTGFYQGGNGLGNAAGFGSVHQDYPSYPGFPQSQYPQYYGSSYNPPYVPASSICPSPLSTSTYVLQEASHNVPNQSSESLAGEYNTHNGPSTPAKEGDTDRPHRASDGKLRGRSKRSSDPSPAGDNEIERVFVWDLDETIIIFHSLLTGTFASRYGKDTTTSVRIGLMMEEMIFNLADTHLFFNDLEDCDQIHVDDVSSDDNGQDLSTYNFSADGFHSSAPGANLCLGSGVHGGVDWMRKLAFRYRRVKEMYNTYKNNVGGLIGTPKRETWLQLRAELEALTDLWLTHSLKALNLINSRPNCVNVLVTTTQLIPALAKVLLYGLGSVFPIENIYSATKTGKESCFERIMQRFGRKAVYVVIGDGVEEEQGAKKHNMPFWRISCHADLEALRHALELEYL
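Eya2 protein (added as 0.2 uM solution) was preincubated with compound for 10 min at ambient temperature in 50 mM HEPES pH 7.5, 50 mM NaCl, 5 uM MgCl2, 0.05% BSA, 1 mM DTT. OMFP (added at 50 uM) then reacted 10 min; fluorescence read at 485/525 nm.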
p53 reactivator = mutant p53 re-activation in reporter cells; actives 0.063% (n = 320,000); H1299 p53-A138V BP100-luciferase reporter, luminescence, 24 h; Potency, µM (titrated, usually from 92.2 µM), inactives show at the top dose activity change, positive = activation, usual class: activators; note: % of control where 0% means no effect; nearly all actives have a fitted effect of over 45% in size
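p53-null H1299 cells stably carrying temperature-sensitive p53-A138V and a BP100-luciferase reporter were pinned with compounds (4-point, 1:5 series) and held 24 hrs at 37 deg C. Luminescence was read 10 min after detection reagent.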
An asterisk follows results filed as active; ? = inconclusive; · = not tested or not shown; [ ] = another dose, or the depositor's remark. Unless noted, calls come from the whole dose curve; as a rule, active = well fitted curve in the direction sought with a large enough effect; inconclusive = small, poorly fitted or top-dose-only effect, or another doubt; inactive = no such curve, though single readings can be large; an effect the other way counts as inactive or inconclusive. Potency is the fitted concentration of half-maximal effect.

SMILES | ClpP mod | a7 integrin act | USP2a block | Mm-Cpn inhibitor | Eya2 inh | p53 reactivator
Cc1cc(C)nc(SCC(=O)c2ccc([N+](=O)[O-])cc2)n1 | -4% | 0% | 1% | -4% | 1% | 0%
Cc1ccc(-c2cc(C(=O)NCCCN3CCCC3)c3ccccc3n2)cc1C | · | -74% | 1% | -2% | -3% | -4%
COc1ccc(-c2nc(CC(=O)O)cs2)cc1OC | · | · | 4% | -10% | -1% | 1%
COc1ccc(-c2nc3ccccn3c2Nc2ccccc2C)cc1 | 4% | · | · | · | · | ·
c1ccc(Cc2nnc3sc(-c4ccccn4)nn23)cc1 | 0% | -3%[7.66 µM] | 1% | -4% | 28% | ?
CN=c1scc(-c2ccc(OC)cc2)n1/N=C(\C)c1cccnc1 | -3% | 5µM* | 1% | -1% | -9% | 7%
CCOC(=O)N1CCN(c2nc(-c3cccc(OC)c3)cc(C(F)(F)F)n2)CC1 | 28µM* | -19% | 2% | -1% | 9% | -6%
O=c1c2ccccc2oc2ccc(-c3ccoc3)cc12 | -15% | · | · | · | · | ·
N/C(=N\OC(=O)COc1ccc(Br)cc1Cl)c1ccncc1 | -3% | 7% | -1% | 3% | 3% | ?
COc1ccc2c(c1)c1ncn(CCN3CCCC3)c(=O)c1n2C | 32µM* | -17% | 0% | -3% | 6% | -1%
COc1cccc2cc(C(=O)NCC3CCCO3)c(=O)oc12 (centres undefined) | -1% | 2% | -1% | 0% | 7% | 25%
Oc1ccc2c(c1)oc1cc(O)ccc12 | 32µM* | -42% | 0% | -5% | -23% | ?
CCCN1CNc2c(c(=O)[nH]c(=S)n2CCc2cccc(C)c2)C1 | -1% | · | · | · | · | ·
CCc1ccccc1N(C)C(=O)Nc1cn(CC(C)C)c(=O)c2ccccc12 | 3% | · | · | · | · | ·
CCCCCCCCCCCCCCCCCCN(CCCCCCCCCCCCCCCCCC)c1ccc(C=O)cc1 | 1% | · | · | · | · | ·
COC(=O)c1ccc(COC(=O)Cc2n[nH]c(=O)c3ccccc23)cc1 | -8% | -11% | 3% | -6% | -9% | 0%
C=CCc1c(C)nc(-c2ccccc2)nc1N/N=C/c1ccncc1 | -3% | 19% | 4% | -3% | -9% | 10%
O=C(NNC(=S)Nc1ccc(F)cc1)c1cccc([N+](=O)[O-])c1 | · | ? | 1% | 1% | -2% | 14%
O=C(COc1ccccc1)NC(NC(=S)Nc1ccccc1C(=O)O)C(Cl)(Cl)Cl (centres undefined) | 35µM* | 11% | -3% | 1% | 16% | -1%
COC(=O)c1cc2c(ccn2-c2ccc(F)cc2)n1Cc1ccc(OC)cc1 | 22µM* | -6% | -1% | -7% | -1% | 15%
Cc1oc(-c2ccc(C(=O)NCc3ccccc3F)cc2)nc1COc1ccccc1 | 4% | · | · | · | · | ·
CCOC(=O)c1ccc(S(=O)(=O)NCC(c2ccc(N(C)C)cc2)c2c[nH]c3ccccc23)cc1 (centres undefined) | 25µM* | -32% | -8% | -2% | 3% | -2%
OC(COc1ccccc1)CN1CCCCC1 (centres undefined) | 32µM* | 3% | · | · | · | ·
O=C(C[N+]1(CCO)CCOCC1)c1ccc(F)c2ccccc12 | 0% | · | · | · | · | ·
Cc1cc(NC(=O)c2cc(Cl)ccc2Cl)ccc1-c1cc2ccccc2oc1=O | 11µM* | · | · | · | · | ·
SMILES | ClpP mod | a7 integrin act | USP2a block | Mm-Cpn inhibitor | Eya2 inh | p53 reactivator
COc1ccc(N(C)C(=O)CCC(=O)Nc2ccc3nc(N4CCOCC4)cc(C)c3c2)c(OC)c1 | 28µM* | 16% | -11% | -2% | -2% | 12%
S=C(NN=Cc1ccccn1)N(Cc1ccccn1)Cc1ccccn1 | 22µM* | -17% | · | · | · | ·
C(=Nc1ccc(/C=C/c2ccnc3ccccc23)cc1)c1ccc2c(c1)OCO2 | -9% | · | · | · | · | ·
CCOc1ccc(-n2nc(CO)c(C(=O)NCCCc3ccccc3)n2)cc1 | 13µM* | · | · | · | · | ·
CC(=O)c1ccc(NC(=O)CCc2c(C)nc3ncnn3c2C)cc1 | 28µM* | 7% | -1% | 0% | 6% | 22%
CCN(CC)CCOC(=O)c1ccc(NC(=O)c2cc3cccc(OC)c3oc2=O)cc1 | 2% | · | · | · | · | ·
Cc1ccccc1-n1nc(CO)c(C(=O)NCc2cccnc2)n1 | -5% | · | · | · | · | ·
COc1ccccc1N1CCN(c2nc(C)nc3c2oc2ccccc23)CC1 | 32µM* | -27% | -7% | 0% | -15% | 19%
COCCCC1CCN(C(=O)c2cc(COc3ccc(C)nc3)on2)CC1 | 28µM* | -33% | -1% | -1% | -10% | -30%
CCOc1cc(C2NN=C(c3ccccc3)S2)ccc1OCc1ccc(F)cc1 (centres undefined) | 14µM* | 29% | 1% | -4% | -41% | ?
Fc1ccc2nc(Nc3ccccc3)sc2c1 | 11µM* | 2% | 1% | -3% | -6% | ?
NS(=O)(=O)c1ccc(NC(=O)c2ccc(CNS(=O)(=O)c3cc(C(F)(F)F)ccc3Cl)cc2)cc1 | -2% | 10µM* | 2% | 2% | 3% | -4%
N#Cc1ccc2c(c1)C[C@]1(c3ccsc3)Oc3c(c(=O)oc4ccccc34)C2O1 | · | · | 0%[7.66 µM] | 0%[15.4 µM] | 9%[15.4 µM] | ·
CCC12OC(=N)C(C#N)(C1C)C(C#N)(C#N)C(c1ccccc1)O2 (centres undefined) | 7.1µM* | 2% | 3% | -1% | -9% | -2%
O=C(CN1CCC2(CC1)OCCO2)c1ccc2cc[nH]c2c1 | 32µM* | 6% | -1% | -4% | 11% | 1%
CCC(=O)Nc1ccccc1C(=O)OCC(=O)Nc1ccc(S(N)(=O)=O)cc1 | -29% | -16% | 1% | 0% | 5% | -5%
CC(=O)Nc1ccc(S(=O)(=O)N(C)CC(=O)OCC(=O)NNC(=O)c2ccccc2F)cc1 | 11µM* | -13% | -1% | -5% | 5% | 0%
COC(=O)c1ccccc1NC(=O)C1CCCCC1C(=O)O (centres undefined) | 28µM* | 3%[7.66 µM] | 3% | 1% | 2% | -4%
CCCCn1c(N)c(N(CCOC)C(=O)c2ccc(-c3ccc([N+](=O)[O-])cc3)o2)c(=O)[nH]c1=O | -1% | 11% | -1% | -2% | 4% | 24%
COc1ccc(Oc2coc3cc(O)ccc3c2=O)cc1 | -29% | -17% | 1% | -1% | 9% | 5%
CS(=O)(=O)N(Cc1ccc(C(=O)NN=C2CCCCCC2)cc1)c1ccccc1 | 32µM* | 8% | 0% | 0% | -1% | 4%
Cc1cn2c(=O)cc(COC(=O)COc3ccc(C)c(C)c3)nc2s1 | 1% | · | · | · | · | ·
